High-throughput results: PubChem BioAssay, National Center for Advancing Translational Sciences (NCATS)
This is a sample that favours compounds with a hit; in the whole collection about 1.3% have one here.
ERG-DNA inh – qHTS for Small Molecule Inhibitors of the ERG Ets/DNA interaction; fluorescence polarization, His-ERG Ets domain / labelled DNA; 0.028% of 370,000 active; Potency, µM (highest dose often 76.9 µM), for inactives: at the highest dose FP activity, negative = inhibition, most hits filed as inhibitors; Transcriptional regulator ERG (Homo sapiens), P11308; active = well fitted inhibition curve with a large enough effect in the polarisation, with a control signal flat; inconclusive = small, poorly fitted or top-dose-only effect, or effect the other way, or a change in a side signal; inactive = no such curve, though single readings can be large or run the other way; the % refers to the polarisation;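 note: polarization taken with two DNA probes labelled with fluorescein and Texas red; potency is the fitted concentration of half-maximal effect; % of control where 0% means no effect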
Target sequence (P11308 whole entry, looked up, the tested form may be a part): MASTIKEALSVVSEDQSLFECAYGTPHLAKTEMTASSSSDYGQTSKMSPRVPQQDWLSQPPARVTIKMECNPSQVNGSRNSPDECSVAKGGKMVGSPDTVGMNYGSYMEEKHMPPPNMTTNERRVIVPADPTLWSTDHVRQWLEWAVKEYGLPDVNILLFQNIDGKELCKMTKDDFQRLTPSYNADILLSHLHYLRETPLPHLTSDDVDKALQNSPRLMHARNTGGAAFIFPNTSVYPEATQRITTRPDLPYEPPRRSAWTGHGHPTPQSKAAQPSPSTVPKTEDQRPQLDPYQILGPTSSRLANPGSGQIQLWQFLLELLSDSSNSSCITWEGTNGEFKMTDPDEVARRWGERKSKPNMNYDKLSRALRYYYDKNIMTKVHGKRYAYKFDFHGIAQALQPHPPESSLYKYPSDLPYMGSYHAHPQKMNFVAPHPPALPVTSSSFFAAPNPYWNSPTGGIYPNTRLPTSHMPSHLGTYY
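His-tagged ERG Ets domain (1 uM in the protein solution; 300mM KCl, 50mM Tris-HCl, 1mM EDTA, 1mM DTT, pH 7.5) received compound, then a probe mix of 5 nM fluorescein-DNA and 100nM Texas-615-DNA. Fluorescence polarization was read for both dyes.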
PINK1 modulator – A Quantitative High throughput Screen to Identify Chemical Modulators of PINK1 Expression; PINK1 immunofluorescence, high-content cytometry, 24 h; Potency, µM (titrated, usually from 76.6 µM), for the others: top-dose activation (PINK1 increase), hits mostly activators; 0.2% of 410,000 active; AID 624263, 2012; active = well fitted activation curve with a large enough effect; inconclusive = small, poorly fitted or top-dose-only effect; cell line not stated here; note: potency is the fitted concentration of half-maximal effect; % of control where 0% means no effect; nearly all actives have a fitted effect of over 65% in size
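PINK1 protein level read as immunofluorescence by microplate cytometer in a fixed, stained stable cell line after 24 h exposure to five compound concentrations, with CCCP as control.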
ALOX12 inh – Primary qHTS assay for inhibitors of human arachidonate 12S-lipoxygenase (ALOX12): Round 2. Polyunsaturated fatty acid lipoxygenase ALOX12 (Homo sapiens), P18054. purified 12hLO, xylenol orange hydroperoxide absorbance. Potency, µM (series often up to 108 µM), without a hit: at the highest dose activity change, negative = inhibition, hits mostly inhibitors. 1.1% of 580,000 active. AID 1671190, 2021; note: potency is the fitted concentration of half-maximal effect; % is set by controls: 0 for no effect and ±100 for the full control effect
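Purified human 12hLO at 150 nM in 25 mM Hepes, 0.01% Triton X-100, pH 7.0, preincubated 15 min at room temperature with compound. Reaction started with 40 uM arachidonic acid, 30 min at room temperature. Hydroperoxide measured by Fe-xylenol orange, 573/405 nm absorbance ratio.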
Giardia killer – Small Molecules that selectively kill Giardia lamblia: qHTS; Giardia lamblia trophozoite viability; activity change, % at 7.66 µM, hits read low; 0.15% of 340,000 active; in the data active = activity change below about -80%; inconclusive = between about -30% and that limit;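 note: parasites exposed to compound for two days anaerobically before the ATP read; % is set by controls: 0 for no effect and ±100 for the full control effect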
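Each well holds 100 Giardia trophozoites and compound. After two days (48 hrs) at 37 deg C in anaerobic conditions, ATP is quantified by luminescence.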
miR-21 act – qHTS Assay for Modulators of miRNAs and/orActivators of miR-21. 340,000 tested, under 10 active. AID 2288, 2010. HeLa miR-21 FLuc reporter, luciferase, 48 h. Potency, µM (series often up to 38.3 µM), for the others: at the top dose activity change, positive = activation, actives largely listed as activators;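 note: % of control where 0% means no effect; miR-21 action dims this reporter so a rising signal means less miR-21 action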
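HeLa miR-21-FLuc reporter line, endogenous miR-21; 2000 cells/well in DMEM/10% FBS; compound titration up to ~40uM final, 48 h, 37 degree Celsius; luciferase detection reagent, 15 min lysis, CCD luminescence.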
PTHR1 ag – qHTS for PTHR1 Agonists: Primary Screen | Parathyroid hormone/parathyroid hormone-related peptide receptor (Homo sapiens), Q03431 | HEK293 GP2 PTHR1 cells, GloSensor cAMP luminescence, 1 h | Potency, µM (series often up to 115 µM), for the others: at the top dose activation, hits mostly activators | 0.075% of 410,000 active | AID 743266, 2014; note: potency is the fitted concentration of half-maximal effect; nearly all actives have a fitted effect of over 55% in size
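HEK-293-derived GP2 cells expressing PTHR1 and a GloSensor cAMP reporter, 3,000/well, plated overnight, given luciferin plus IBMX (each 0.5 mM as added) for 1 h at 37 °C, then compound for 1 h at 37 °C. Luminescence was read after 15 min at room temperature.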
* marks the source's active call; other numbers are inactive results; i = inactive; ? = inconclusive; nt = no result given; ! = not active in a repeat; [ ] = remark or other dose. Unless noted, calls come from the whole dose curve; as a rule, active = well fitted curve in the direction sought with a large enough effect; inconclusive = small, poorly fitted or top-dose-only effect, or another doubt; inactive = no such curve, though single readings can be large; an effect the other way counts as inactive or inconclusive.

SMILES	ERG-DNA inh	PINK1 modulator	ALOX12 inh	Giardia killer	miR-21 act	PTHR1 ag
CC(NC(=O)c1ccc2c(c1)NC(=O)CS2)c1ccc2c(c1)OCO2 (stereo not given)	nt	nt	14.1µM*	nt	nt	nt
Nc1nc2c(s1)C(c1ccc(F)cc1F)CC(=O)N2 (stereo not given)	nt	nt	12.6µM*	nt	nt	nt
COc1ccccc1NS(=O)(=O)c1cc(NC(=S)NCCN2CCOCC2)ccc1N1CCOCC1	7.1%	0.2%	50.1µM*	-5.4	-5.2%	-14.1%
Clc1ccccc1OCCCCn1ccnc1	3.9%	0.6%[38.3 µM]	16.9%	-6.9	-15.3%	i
Cc1cccc(NC(=O)NCC2CCN(CCc3ccc(F)cc3)CC2)c1C	nt	nt	35.5µM*	nt	nt	nt
CN(C)c1ccc(C2CC(c3cccc(NS(C)(=O)=O)c3)=NN2C(=O)c2ccccc2)cc1 (stereo not given)	1.4%	0.0%	28.2µM*	13.0	0.0%	-22.5%
CCCCc1oc2ccccc2c1C(=O)c1cc(I)c(N(CC)CCOCC)c(I)c1	nt	22.7%	nt	-4.2	nt	nt
Cn1cccc1/C=C(/C#N)C(N)=S	-9.2%	4.7%	?	0.4	4.8%	-20.6%
COc1cc(NC(=O)c2cc3n(n2)CC(c2ccc4c(c2)OCO4)OC3)c(OC)cc1Cl (stereo not given)	nt	nt	4.1%	nt	nt	nt
CN1CCCCCC(O)c2cc(C(=O)NCc3ccccn3)ccc21 (stereo not given)	nt	nt	55.2%	nt	nt	nt
CCOC(=O)[C@@H]1[C@H]2COc3cc(OC)ccc3[C@H]2N2C(=O)N(c3ccc(C(F)(F)F)cc3)C(=O)[C@]12C	3.2%	39.8µM*	-5.7%	-22.3	nt	i
O=C(C1CCCC1)N1CCC(CC2CC(c3cccc(Br)c3)=NO2)(C(=O)NCC2CCCCC2)CC1 (stereo not given)	4.3%	2.2%	?	-28.6	0.1%	-3.5%
S=C(NCCc1ccccc1)Nc1ccc(Nc2ccccc2)cc1	5.2%	?	?	21.1	27.8%	-22.5%
CSc1nnc(C)c(/C=C/Nc2ccc(F)cc2F)n1	13.1%	0.6%	35.5µM*	-9.0	0.9%	-3.2%
CCOC(=O)c1ccc(NC(=O)c2nc[nH]c2C(=O)N[C@@H](C)C(=O)OC(C)(C)C)cc1	-7.9%	1.7%	2.2%	-2.1	2.8%	i
Cc1ccc(C)c(CN2C(=O)c3ccccc3S(=O)c3ccc(C(=O)N4CCN(c5ccccc5F)CC4)cc32)c1 (stereo not given)	7.1%	-0.6%	?	nt	?	-9.6%
COc1ccc(C(=O)COc2ccc(C)cc2NC(C)=O)cc1	-1.5%	3.2%	148.1%	-15.3	-30.4%	-17.7%
O=C(CCCc1ccccc1)N1CCN(c2ccc([N+](=O)[O-])cc2)CC1	-9.2%	7.2%	0.0%	-2.2	4.2%	-12.4%
O=C(NN=C1CCCCCC1)C(=O)Nc1cccc(Br)c1	-0.9%	2.1%	4.1%	9.6	-9.1%	-22.4%
O=C(CN(CC(=O)Nc1ccc(Br)cc1)CC(=O)Nc1ccc(Br)cc1)Nc1ccc(Br)cc1	nt	nt	11.2µM*	nt	nt	nt
CC(C)OC(=O)c1c(-c2ccccc2)c(-c2ccccc2)nn(C)c1=O	3.1%	-1.2%	1.2%	-19.8	11.7µM*	-18.3%
Cc1cc(CN2CCC3(CC2)CC(c2ccccc2)C(=O)N(C2CC2)C3)on1 (stereo not given)	nt	nt	2.5%	nt	nt	nt
O=C(COC(=O)c1cc([N+](=O)[O-])ccc1Cl)NCCc1ccccc1	-5.8%	0.7%	13.7%	0.5	nt	i
COc1cc(/C=C2/C(=O)c3cccc([N+](=O)[O-])c3C2=O)c(Br)cc1O	0.5%	-1.3%	17.8µM*	-5.0	8.2%	-18.8%
C[C@H]1CN([C@@H](C)CO)C(=O)c2cc(-c3ccccc3F)cnc2O[C@@H]1CN(C)C(=O)NC1CCCCC1	nt	0.4%	?	nt	nt	-22.7%
SMILES	ERG-DNA inh	PINK1 modulator	ALOX12 inh	Giardia killer	miR-21 act	PTHR1 ag
COc1ccccc1CNc1ccnc(-c2cccnc2)n1	nt	1.8%	?	nt	nt	nt
Cc1ccc(NCc2ccc(O)c3ncccc23)cc1	7.7%	-0.7%	3.98µM*	5.0	-3.7%	-3.4%
Cc1ccc(O)c(CNc2cccc3cccnc23)c1	1.1%	4.4%	-14.9%	21.8	-3.6%	-1.7%
Clc1ccccc1OCCCn1ccnc1	-18.2%	-0.2%	0.355µM*	-21.1	-1.6%	-37.4%
O=C(Nc1ccc2c(c1)nc1n2CCN(Cc2ccccc2)C1)NC1CCCCC1	3.0%	10µM*	-29.1%	-9.9	-8.8%	i
Cc1ccc(S(=O)(=O)N(Cc2ccc(Cl)cc2)c2ccccc2C(=O)O)cc1	15.9%	-2.8%	0.0%	6.4	0.7%	-5.7%
CN1C(=O)/C(=C\c2cc(N=Nc3ccccc3)ccc2O)SC1=S	12.1%	39.8µM*	88.0%	-7.2	-5.9%	-14.4%[57.5 µM]
O=C1NC[C@H](Cc2ccc(O)cc2)N(CCc2cccc3ccccc23)C1=O	7.6%	19.4%	-5.4%	-28.6	-0.1%	-0.6%
O=C(Nc1cc(Br)ccc1O)c1cc(-c2ccco2)on1	1.8%	11.2%	28.2µM*	1.0	-29.7%	i
COc1ccccc1C=NN=C(NN=Cc1ccccc1OC)NN=Cc1ccccc1OC	5.3%	28.2µM*	?	-11.2	nt	i
CCSc1nc2n(n1)C(c1ccncc1)C1=C(CC(C)(C)CC1=O)N2 (stereo not given)	nt	nt	4.0%	nt	nt	nt
CN(C)CCCN(C(=O)COc1ccc(Cl)cc1)c1nc2c(F)cccc2s1	2.2%	1.4%	39.8µM*!	-11.8	-4.7%	-0.9%
Clc1cccc(/C=N/Nc2ccc(Cl)c(Cl)c2)c1	nt	nt	5.62µM*	nt	nt	nt
O=C1c2ccccc2C(c2nnnn2-c2ccc3c(c2)OCCO3)N1Cc1ccc2c(c1)OCO2 (stereo not given)	nt	6.9%	-2.4%	nt	nt	i
COc1ccc(Br)cc1/C=c1\sc2nc(-c3ccco3)nn2c1=O	1.5%	-0.5%	22.4µM*	1.5	-3.2%	i
S=C(NCc1ccccc1)Nc1ccc(Sc2ccc(Br)cc2)cc1	nt	nt	28.2µM*	nt	nt	nt
Cc1c(N/C(=N/S(=O)(=O)c2ccccc2)c2ccc(Cl)cc2)c(=O)n(-c2ccccc2)n1C	1.1%	-1.0%	-5.3%	-13.5	-2.2%	-16.1%
COc1ccc(/C=N/Nc2cc(C)nc3c(C)cccc23)cc1	0.9%	-1.9%	?	?	?	-0.2%
COc1ccc(NC(=O)N2CCCC3(CCNCC3)C2)cc1	nt	-0.6%	2.9%[57.4 µM]	nt	nt	nt
